From PubChem BioAssay (EPA / NIEHS)
Activity calls are given as the source filed them. Rule for the calls: active = hit-call score of the fitted dose curve at least 0.9, where 1 is the maximum; inactive = score below 0.9.

read-out: Monocyte Chemoattractant Protein-1 (MCP1), CCL2 (gene 6347); experiment: BSK_LPS_MCP1: BioMAP Diversity Plus: LPS Assay for Monocyte Chemoattractant Protein-1 (MCP1) Biomarker Activity (AID 2283081); conditions: primary human HUVEC with PBMC; actives raise or lower the signal;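 for AC50: co-culture stimulated with LPS; secreted MCP-1 protein quantified by ELISA in culture supernatant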
Procedure, shortened: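 Secreted MCP-1 read by ELISA at 24 h post-dosing in an LPS-activated co-culture of endothelial cells with peripheral blood mononuclear cells. Fits run in both directions, DMSO as baseline; parallel SRB staining tracks overt cytotoxicity.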

| Compound | outcome | AC50 |
| --- | --- | --- |
| O=C(O)Cc1cc(I)c(Oc2ccc(O)c(I)c2)c(I)c1 | inactive | – |
| Cc1cccc2ccccc12 | inactive | – |
| O=c1c(-c2ccc(O)cc2)coc2cc(O)cc(O)c12 | – | 17.9 µM (active) |
| CC/C(=C(/CC)c1ccc(O)cc1)c1ccc(O)cc1 | – | 33.9 µM (active) |
| Cc1cc(F)ccc1-c1cc(N2CC[C@@H](O)[C@H]2CO)ncc1N(C)C(=O)C(C)(C)c1cc(C(F)(F)F)cc(C(F)(F)F)c1 | – | 10.8 µM (active) |
| O=C1O[C@H]([C@@H](O)CO)C(O)=C1O | inactive | – |
| CO[C@H]1/C=C/O[C@@]2(C)Oc3c(C)c(O)c4c(O)c(c(/C=N/N5CCN(C)CC5)c(O)c4c3C2=O)NC(=O)/C(C)=C\C=C\[C@H](C)[C@H](O)[C@@H](C)[C@@H](O)[C@@H](C)[C@H](OC(C)=O)[C@@H]1C | inactive | – |
| C[C@]12CC[C@@H]3c4ccc(O)cc4CC[C@H]3[C@@H]1CCC2=O | inactive | – |
| Oc1ccc2ccccc2c1 | inactive | – |
| c1ccc(C[n+]2cccc3ccccc32)cc1 | inactive | – |
| CCCCCCCCCCCO | inactive | – |
| O=C(Nc1ccc(Cl)cc1)Nc1ccc(Cl)c(Cl)c1 | – | 3.51 µM (active) |
| CCCCCCCCOC(=O)c1cc(O)c(O)c(O)c1 | – | 26.7 µM (active) |
| CN1C(=O)N(c2ccccc2Br)Cc2cnc(Nc3ccc4c(c3)OCC(CO)O4)nc21 (centres undefined) | – | 5.19 µM (active) |
| Cc1occc1C(=O)Nc1ccc(C(=O)N2CCC(F)(F)/C(=C\C(=O)N3CCC(N4CCCCC4)CC3)c3ccccc32)cc1 | inactive | – |
| Cc1oc2c(NC(=O)c3c(Cl)cccc3Cl)cccc2c1C(C)(C)O | inactive | – |
| O=C=NCCCCCCN=C=O | inactive | – |
| c1ccc2ccccc2c1 | inactive | – |
| O=CCCCC=O | inactive | – |

| Compound | outcome | AC50 |
| --- | --- | --- |
| COc1cc(C(=O)NC2CCN(C)CC2)ccc1Nc1ncc2c(n1)N(C1CCCC1)CC(F)(F)C(=O)N2C | – | 11.7 µM (active) |
| O=C1c2ccccc2C(=O)N1CCc1noc(-c2ccc(CN3CCCCCC3)s2)n1 | inactive | – |
| CCCC(=O)OCCC(C)C | inactive | – |
| Clc1cc(Cl)c2c(c1)N=C1CCCCCN1C2 | inactive | – |
| CC(C)(c1cc(Br)c(O)c(Br)c1)c1cc(Br)c(O)c(Br)c1 | – | 29.1 µM (active) |
| CCCOC(=O)c1cc(O)c(O)c(O)c1 | inactive | – |
| O=C(OCCCCCCOC(=O)c1ccccc1)c1ccccc1 | inactive | – |
| CC(C)(C)c1cc(/C=C2\SC(N)=NC2=O)cc(C(C)(C)C)c1O | – | 26.9 µM (active) |
| CCO[Si](CCCNC(N)=O)(OCC)OCC | inactive | – |
| O=C(O)Cn1c(=O)n(Cc2ccc(Br)cc2F)c(=O)c2ccc(Cl)cc21 | inactive | – |
| COc1ccc2cc(S(=O)(=O)N[C@H](CC(=O)N[C@H](Cc3ccc(CN4[C@H](C)CCC[C@@H]4C)cc3)C(=O)N(C)C(C)C)c3ccc4c(c3)OCO4)ccc2c1 | – | 23.1 µM (active) |
| CC(C)(C)c1csc(-c2cc3cc(OCc4ccccc4CC(=O)O)ccc3o2)n1 | – | 22.6 µM (active) |
| Cc1ccc(C(C)C)cc1 | inactive | – |
| O=C(O)c1ccccc1C(=O)OCc1ccccc1 | inactive | – |
| CCCCCCCC[Si](OCC)(OCC)OCC | inactive | – |
| CCN(Cc1cccnc1)C(=O)c1cccc(Cl)c1[C@]1(C)C(=O)N(Cc2ccc(OC)cc2OC)c2ccc(Cl)cc21 | – | 8.28 µM (active) |
| O=C(O)c1ccccc1-n1cc(C(=O)O)c(=O)c2cc(Nc3c(F)cc(F)cc3Cl)c(Cl)cc21 | inactive | – |
| Cc1cc2c(cc1C(F)(F)F)N(C(=O)Nc1ccc(Oc3cccnc3C)nc1)CC2 | inactive | – |
| CCCCOC(=O)CC(CC(=O)OCCCC)(OC(C)=O)C(=O)OCCCC | inactive | – |

read-out: not listed separately; experiment: BSK_LPS_PGE2: BioMAP Diversity Plus: LPS Assay for Prostaglandin E2 (PGE2) Biomarker Activity (AID 2283082); conditions: primary human HUVEC with PBMC; actives raise or lower the signal;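 for AC50: secreted prostaglandin E2 measured by ELISA in LPS-stimulated co-culture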
Procedure, shortened: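 PGE2 release measured by ELISA in an LPS-activated co-culture of human umbilical vein endothelial cells and peripheral blood mononuclear cells, read at 24 h post-dosing. DMSO served as baseline for bidirectional curve fitting.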

| Compound | outcome | AC50 |
| --- | --- | --- |
| O=C(O)Cc1cc(I)c(Oc2ccc(O)c(I)c2)c(I)c1 | inactive | – |
| Cc1cccc2ccccc12 | inactive | – |
| O=c1c(-c2ccc(O)cc2)coc2cc(O)cc(O)c12 | – | 10 µM (active) |
| CC/C(=C(/CC)c1ccc(O)cc1)c1ccc(O)cc1 | – | 20 µM (active) |
| Cc1cc(F)ccc1-c1cc(N2CC[C@@H](O)[C@H]2CO)ncc1N(C)C(=O)C(C)(C)c1cc(C(F)(F)F)cc(C(F)(F)F)c1 | inactive | – |
| O=C1O[C@H]([C@@H](O)CO)C(O)=C1O | inactive | – |
| CO[C@H]1/C=C/O[C@@]2(C)Oc3c(C)c(O)c4c(O)c(c(/C=N/N5CCN(C)CC5)c(O)c4c3C2=O)NC(=O)/C(C)=C\C=C\[C@H](C)[C@H](O)[C@@H](C)[C@@H](O)[C@@H](C)[C@H](OC(C)=O)[C@@H]1C | inactive | – |
| C[C@]12CC[C@@H]3c4ccc(O)cc4CC[C@H]3[C@@H]1CCC2=O | inactive | – |
| c1ccc(C[n+]2cccc3ccccc32)cc1 | inactive | – |
| CCCCCCCCCCCO | inactive | – |
| O=C(Nc1ccc(Cl)cc1)Nc1ccc(Cl)c(Cl)c1 | – | 1.9 µM (active) |
| CCCCCCCCOC(=O)c1cc(O)c(O)c(O)c1 | – | 5.32 µM (active) |
| CN1C(=O)N(c2ccccc2Br)Cc2cnc(Nc3ccc4c(c3)OCC(CO)O4)nc21 (centres undefined) | – | 3.63 µM (active) |
| Cc1occc1C(=O)Nc1ccc(C(=O)N2CCC(F)(F)/C(=C\C(=O)N3CCC(N4CCCCC4)CC3)c3ccccc32)cc1 | inactive | – |
| Cc1oc2c(NC(=O)c3c(Cl)cccc3Cl)cccc2c1C(C)(C)O | – | 21.1 µM (active) |
| O=C=NCCCCCCN=C=O | inactive | – |
| c1ccc2ccccc2c1 | inactive | – |
| O=CCCCC=O | inactive | – |

| Compound | outcome | AC50 |
| --- | --- | --- |
| O=C1c2ccccc2C(=O)N1CCc1noc(-c2ccc(CN3CCCCCC3)s2)n1 | inactive | – |
| CCCC(=O)OCCC(C)C | inactive | – |
| Clc1cc(Cl)c2c(c1)N=C1CCCCCN1C2 | inactive | – |
| CC(C)(c1cc(Br)c(O)c(Br)c1)c1cc(Br)c(O)c(Br)c1 | inactive | – |
| CCCOC(=O)c1cc(O)c(O)c(O)c1 | – | 4.97 µM (active) |
| O=C(OCCCCCCOC(=O)c1ccccc1)c1ccccc1 | – | 32.4 µM (active) |
| CC(C)(C)c1cc(/C=C2\SC(N)=NC2=O)cc(C(C)(C)C)c1O | – | 0.186 µM (active) |
| CCO[Si](CCCNC(N)=O)(OCC)OCC | inactive | – |
| O=C(O)Cn1c(=O)n(Cc2ccc(Br)cc2F)c(=O)c2ccc(Cl)cc21 | – | 10.5 µM (active) |
| COc1ccc2cc(S(=O)(=O)N[C@H](CC(=O)N[C@H](Cc3ccc(CN4[C@H](C)CCC[C@@H]4C)cc3)C(=O)N(C)C(C)C)c3ccc4c(c3)OCO4)ccc2c1 | – | 31.1 µM (active) |
| CC(C)(C)c1csc(-c2cc3cc(OCc4ccccc4CC(=O)O)ccc3o2)n1 | inactive | – |
| Cc1ccc(C(C)C)cc1 | inactive | – |
| O=C(O)c1ccccc1C(=O)OCc1ccccc1 | inactive | – |
| CCCCCCCC[Si](OCC)(OCC)OCC | inactive | – |
| CCN(Cc1cccnc1)C(=O)c1cccc(Cl)c1[C@]1(C)C(=O)N(Cc2ccc(OC)cc2OC)c2ccc(Cl)cc21 | inactive | – |
| O=C(O)c1ccccc1-n1cc(C(=O)O)c(=O)c2cc(Nc3c(F)cc(F)cc3Cl)c(Cl)cc21 | inactive | – |
| Cc1cc2c(cc1C(F)(F)F)N(C(=O)Nc1ccc(Oc3cccnc3C)nc1)CC2 | inactive | – |
| CCCCOC(=O)CC(CC(=O)OCCCC)(OC(C)=O)C(=O)OCCCC | inactive | – |
